# PubChem BioAssay AID2540 (Sanford-Burnham Center for Chemical Genomics, 2010)
# About 4,100 (1.2%) of roughly 330,000 compounds were called active. This is one part of a sample in which actives are shown more often than they occur. Rule as the data show it: active = inhibition above about 50%; inactive = the rest.
# Target: Sentrin-specific protease 8 (Homo sapiens) (UniProt Q96LD8)
# Test: SENP8 protease inhibitors, primary screen, biochemical, luminescence (AID 2540)
# Conditions: purified SENP8, Z-RLRGG-aminoluciferin cleavage, at 10 µM, stronger effect = higher value
# Sentrin-specific protease 8 (Homo sapiens), sequence (Q96LD8 whole entry, looked up): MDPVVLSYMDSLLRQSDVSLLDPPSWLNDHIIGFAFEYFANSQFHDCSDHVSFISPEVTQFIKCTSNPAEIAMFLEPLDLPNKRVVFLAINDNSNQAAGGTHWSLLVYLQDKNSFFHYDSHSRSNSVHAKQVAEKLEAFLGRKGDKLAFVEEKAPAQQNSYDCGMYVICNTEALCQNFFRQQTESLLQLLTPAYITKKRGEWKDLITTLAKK
row,Compound,inhibition
1,COc1ccc(CCNC(=O)C2CCCN2C(=O)Nc2ccccc2)cc1OC (centres undefined),-4.97% (inactive)
2,N#CCc1c(C#N)c(N)nc(N2CCCC2)c1C#N,0.98% (inactive)
3,O=C(CN1CCN(c2ccccc2F)CC1)c1ccc2c(c1)OCO2,-9.99% (inactive)
4,COc1ccccc1N=C(C)C1=C(O)COC1=O,-4.5% (inactive)
5,O=c1c(-c2ccccc2)coc2cc(O)ccc12,55% (active)
6,Oc1ccc(N=Nc2nccs2)c(O)c1,72.7% (active)
7,CCC(C)(C)c1ccc(Oc2ccc(NC(=O)COC(=O)C3=COCCO3)cc2)cc1,-2.31% (inactive)
8,Cc1cccc(CN2CCC(CNC(=O)Nc3ccc(F)c(Cl)c3)CC2)c1,-1.33% (inactive)
9,COc1ccc(C(=O)Nc2ccc(C3(C#N)CCCC3)cc2)cc1OC,92.8% (active)
10,Cc1ccc(OCc2nc3ccccc3n2C)cc1,51.5% (active)
11,COC(=O)c1c(NC(=O)c2ccccc2F)sc2c1C(C(=O)OC)CC2 (centres undefined),-3.54% (inactive)
12,CCC1(CC)Cc2ccccc2-c2nc(CCl)[nH]c(=O)c21,1.95% (inactive)
13,O=C(NCC1CC1)c1onc(CSc2ccccc2)c1C(=O)NCC1CC1,1.24% (inactive)
14,CCN1CC=C2C(C#N)=C(N)C(C#N)(C#N)[C@H](c3ccoc3)[C@H]2C1,50.7% (active)
15,CC(C)n1cnc2c(NCc3ccccc3)cc(N[C@@H](CO)Cc3ccccc3)cc21,72.8% (active)
16,Cc1ccc(Nc2cc(C)nc3c(C)ccc([N+](=O)[O-])c23)cc1,-13.4% (inactive)
17,CCCCNC(=O)C1CCCNC1=O (centres undefined),-10.4% (inactive)
18,CC(C)Cn1c(N)c(C(=O)NCc2cccs2)c2nc3ccccc3nc21,90% (active)
19,CCC(=O)Nc1ccc2nn(-c3ccc(F)cc3)nc2c1,63.6% (active)
20,CCCCC(CC)C(=O)Nc1ccc(Cl)cn1 (centres undefined),7.93% (inactive)
21,COCC(C)n1c(C)cc(C(=O)COc2ccc(C)nc2[N+](=O)[O-])c1C (centres undefined),4.55% (inactive)
22,O=C(c1ccc(F)cc1)n1c(=S)nc2ccccn21,64.1% (active)
23,CCN1C(=O)c2cccc3c(S(=O)(=O)Nc4ccccc4O)ccc1c23,6.13% (inactive)
24,O=C1N/C(=C/c2cccs2)C(=O)N1Cc1ccc(F)cc1,-10% (inactive)
25,CC1(C)CC(=O)C(C2c3ccccc3S(=O)(=O)c3ccccc32)C(=O)C1,-0.512% (inactive)

row,Compound,inhibition
1,COc1ccc(N(CC(=O)N/N=C/c2cccc3c2OCCO3)S(=O)(=O)c2ccc(NC(C)=O)cc2)cc1,-14.1% (inactive)
2,CC(C(=O)N1CCOCC1)N1c2cccc3cccc(c23)S1(=O)=O (centres undefined),3.41% (inactive)
3,O=C(OC1CCOC1=O)c1cccc(S(=O)(=O)Nc2ccc(F)cc2)c1 (centres undefined),2.88% (inactive)
4,CC(=O)N1CC(C)c2scc(C)[n+]2-c2ccccc21 (centres undefined),0.506% (inactive)
5,CCc1ccc2nc(Nc3ncc(C(C)=O)c(C)n3)nc(C)c2c1,-7.29% (inactive)
6,Cc1ccc(CCCOC(=O)C[N+]2(C)CCCCC2)cc1,7.71% (inactive)
7,O=C(CCNC(=O)c1ccccc1Cl)NCc1ccco1,-2.13% (inactive)
8,CC(C)C(=O)Nc1nnc(SCC(=O)N2C(C)CCCC2C)s1 (centres undefined),-3.68% (inactive)
9,CC(C)(C)NC(=O)CN(Cc1cccs1)C(=O)CNS(=O)(=O)c1ccccc1,2.68% (inactive)
10,Cc1cnc(NC(=O)C2CCCC2)s1,-0.598% (inactive)
11,Clc1ccc2c(c1)C1=C(C(c3ccncc3)O2)C(c2ccc(Br)cc2)n2ncnc2N1 (centres undefined),-1.86% (inactive)
12,COc1ccc(S(=O)(=O)Nc2ccc(F)cc2)c(C)c1C,3.56% (inactive)
13,CC(=O)NCCC(=O)Nc1nc(-c2ccc3c(c2)OCCO3)cs1,-10.2% (inactive)
14,CCOCC(=O)Nc1ncc(S(=O)(=O)c2ccc([N+](=O)[O-])cc2)s1,1.6% (inactive)
15,CCNC(=S)N1CCN(CCN=CC2=C(O)CC(C)(C)CC2=O)CC1,-4.68% (inactive)
16,O=C(COC(=O)c1ccncc1)Nc1ccc2c(c1)OCO2,8.05% (inactive)
17,O=C(Nc1ccc(N2CCOCC2)cc1)c1cccc(S(=O)(=O)N2CCOCC2)c1,-6.21% (inactive)
18,Cc1nc2ccc(C(=O)N/N=C/c3ccc(O)cc3)cc2[nH]1,-3.65% (inactive)
19,CS(=O)(=O)n1nc(-c2ccco2)nc1N,0.284% (inactive)
20,O=C(CSc1cccc[n+]1[O-])NCCCc1ccccc1,3.26% (inactive)
21,CCOc1ccc(N/C=C/C(=O)c2cc(OC)c(OC)c(OC)c2)cc1,-9.53% (inactive)
22,O=C(Nc1ccccc1)Nc1ccccc1C(=O)NCc1ccco1,65.9% (active)
23,O=C(COC(=O)c1cccnc1Cl)Nc1ccc(S(=O)(=O)N2CCOCC2)cc1,-1.74% (inactive)
24,CCOC(=O)c1ccc(Nc2cc3ccccc3c(=O)[nH]2)cc1,64.2% (active)
25,COc1ccc(C(=O)NC(=S)Nc2ccc(Cl)cn2)cc1OC,-13.1% (inactive)

row,Compound,inhibition
1,Cc1ccccc1SCC(=O)OCC(=O)N1CC(=O)Nc2ccccc21,4.24% (inactive)
2,CCOc1ccc(S(=O)(=O)N2CCC(C(=O)NCC(=O)Nc3cccc(Cl)c3C)CC2)cc1,3.22% (inactive)
3,CCOc1ccccc1N1C(=O)CC(Sc2nccc(C)n2)C1=O (centres undefined),1.56% (inactive)
4,O=C(Cc1ccccc1)NNS(=O)(=O)c1ccc([N+](=O)[O-])cc1,-1.17% (inactive)
5,O=C(OC1CCOC1=O)c1ccc(-c2nc3ccccc3s2)s1 (centres undefined),93.9% (active)
6,C[C@H](NC(=O)C1CCN(S(=O)(=O)c2ccccc2)CC1)C(=O)NCc1ccccc1,-3.77% (inactive)
7,COc1ccc(C)cc1NC(=O)CSc1nnc2ccc(-c3ccccn3)nn12,4.77% (inactive)
8,COC(=O)c1ccc(C)c(NC(=O)C2CC(=O)N(C3CCCC(C)C3C)C2)c1 (centres undefined),-6.55% (inactive)
9,O=C(COC(=O)c1ccc2c(c1)OCCO2)NCc1ccccc1Cl,-14.4% (inactive)
10,COc1ccccc1CCNC(=O)C1CCN(C(=O)/C=C/c2ccccc2)CC1,-12.7% (inactive)
11,Cc1ccc(/C(N)=N/OC(=O)COc2ccc(Cl)c(C)c2)cc1,-7.2% (inactive)
12,O=C(NCC1CCCO1)c1cc2c(s1)CCCC2 (centres undefined),0.761% (inactive)
13,Cc1ccc(S(=O)(=O)NCCNC(C)c2ccc(Br)cc2)cc1 (centres undefined),2.45% (inactive)
14,O=C(OCc1ccccc1F)c1ccc2c(c1)OCCO2,80.2% (active)
15,Nc1nonc1-c1noc(-c2ccc(Br)o2)n1,-7.25% (inactive)
16,CCCCN(C(=O)CCNC(=O)NC12CC3CC(CC(C3)C1)C2)c1c(N)n(CCCC)c(=O)[nH]c1=O,-4.31% (inactive)
17,O=C(NC(Nc1nc2ccc([N+](=O)[O-])cc2s1)(C(F)(F)F)C(F)(F)F)c1ccccc1,-0.974% (inactive)
18,C#CCOCCOCCOCCNc1nc(N2CCN(C(=O)[C@H](CCCN=C(N)N)n3cc(C(N)[C@@H](C)CC)nn3)CC2)nc(N2CCN(C(=O)[C@H](CO)n3cc([C@@H](N)C(C)C)nn3)CC2)n1 (some centres undefined),5.69% (inactive)
19,Cc1nc2cc(NC(=O)Nc3cccc(F)c3)ccc2n1C,90.8% (active)
20,N#Cc1ccc(OCC(=O)NC(=O)NC2CCS(=O)(=O)C2)cc1 (centres undefined),0.761% (inactive)
21,CCCNC(=O)COc1coc(CN2CCN(Cc3ccccc3)CC2)cc1=O,-2.92% (inactive)
22,O=C(Cn1cc(C(=O)C2CC2)c2ccccc21)Nc1ccccc1Cl,5.51% (inactive)
23,COc1cc(C(=O)OC2CCOC2=O)c([N+](=O)[O-])cc1OC (centres undefined),-2.98% (inactive)
24,Cc1cc(O)cc(O)c1C(=O)Cc1cnn(-c2ccccc2)c1,-5.32% (inactive)
25,CCc1ccc(NC(=O)C(=O)NNC(=O)c2cccs2)cc1,69.7% (active)

row,Compound,inhibition
1,CNC(=S)Nc1ccc([N+](=O)[O-])cc1,-4.02% (inactive)
2,CNc1nc(Nc2ccc(C)c(Cl)c2)nc(N)c1[N+](=O)[O-],96.8% (active)
3,c1ccc(-c2cc(-c3ccccc3)[nH]n2)cc1,58.4% (active)
4,O=C(Nc1nnc(C2COc3ccccc3O2)o1)c1ccc(F)cc1 (centres undefined),-17.2% (inactive)
5,COc1ccc(/C=C/c2noc(-c3ccccc3OC(C)=O)n2)cc1,88.3% (active)
6,CC(=O)c1ccccc1NC(=O)CC1(CC(=O)O)CCCCC1,1.06% (inactive)
7,CC(=O)c1ccc(OCCCC(=O)Nc2ccc(C)c(S(=O)(=O)N3CCOCC3)c2)cc1,8.63% (inactive)
8,CC(C)Sc1ncnc2c1cnn2-c1ccccc1,38.9% (inactive)
9,N#Cc1c(N)sc2c1CCN(C(=O)OCc1ccccc1)C2,2.15% (inactive)
10,O=C(Nc1nnc(S(=O)(=O)N2CCOCC2)s1)c1cccc(Br)c1,6.23% (inactive)
11,CCOc1c2ccc(C(=O)NC3CCCc4ccccc43)cc2nn1CC (centres undefined),-8.27% (inactive)
12,CN(CC(=O)NC1CCCC1)S(=O)(=O)c1cnc[nH]1,-8.57% (inactive)
13,CS(=O)(=O)Nc1cccc(-c2cn3ccccc3n2)c1,-1.75% (inactive)
14,CC1CN(C(=S)SCC(=O)c2ccccc2)CC(C)O1 (centres undefined),1.35% (inactive)
15,COc1cccc(C(=O)Nc2nnc(S(=O)(=O)N3CCCCC3)s2)c1,-11% (inactive)
16,COc1ccc(C(=O)OCC(=O)c2ccc(C)c(S(=O)(=O)N3CCOCC3)c2)cc1OC,-6.51% (inactive)
17,COc1ccc(OC)c(S(=O)(=O)NCCC(C)C)c1,0.429% (inactive)
18,Cc1ccc(N(C(=O)c2ccc(S(=O)(=O)N(C)C)cc2)C2C=CS(=O)(=O)C2)cc1 (centres undefined),-5.23% (inactive)
19,CCOC(=O)c1sc(NC(=O)c2ccncc2)nc1C,88.2% (active)
20,N/C(=N\OC(=O)CCC1CCCCC1)c1ccccn1,70.6% (active)
21,O=C(C1CCN(C2CCN(Cc3ccc4cc(F)ccc4n3)CC2)CC1)N1CCCC1,-5.41% (inactive)
22,COc1ccc(/C=N/NC(=O)c2cc(-c3cccc(C)c3)nc3ccccc23)cc1O,10.3% (inactive)
23,O=C(/C=C/c1ccco1)NC(=S)Nc1ccccc1Br,-6.97% (inactive)
24,Cc1ccc(-n2ncc3c(Nc4cccc(C(=O)O)c4)ncnc32)cc1,90.4% (active)
